Only some compounds are listed: those with a hit (about 10% of all), similar ones and a draw of the others.
ALDH1A1 inh = inhibitors of human aldehyde dehydrogenase 1A1; P00352; Purified ALDH1A1, NADH fluorescence, propionaldehyde substrate; Potency, µM (top dose mostly 75.3 µM), most hits filed as inhibitors; 7.3% of 220,000 active
Target sequence (P00352 whole entry, looked up): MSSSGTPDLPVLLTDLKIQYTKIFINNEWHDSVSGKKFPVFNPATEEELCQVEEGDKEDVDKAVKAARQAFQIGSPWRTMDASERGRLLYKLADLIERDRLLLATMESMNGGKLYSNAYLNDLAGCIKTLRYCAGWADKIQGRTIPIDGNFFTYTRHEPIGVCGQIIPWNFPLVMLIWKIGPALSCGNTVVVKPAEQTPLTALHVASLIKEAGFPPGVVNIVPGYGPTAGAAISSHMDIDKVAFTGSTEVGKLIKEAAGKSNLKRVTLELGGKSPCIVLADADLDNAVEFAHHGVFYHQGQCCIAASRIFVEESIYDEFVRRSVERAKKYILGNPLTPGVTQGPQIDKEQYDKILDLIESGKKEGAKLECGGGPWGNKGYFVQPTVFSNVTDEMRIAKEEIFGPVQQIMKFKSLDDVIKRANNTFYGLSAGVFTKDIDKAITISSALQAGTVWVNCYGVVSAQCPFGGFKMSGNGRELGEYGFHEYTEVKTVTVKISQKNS
Lamin A splicing = modulators of lamin A splicing; HeLa LMNA splicing GFP/RFP minigene ratio, 48 h; Potency, µM (doses to about 46.1 µM), usual class: inhibitors; 0.01% of 200,000 active; AID 1487; active = well fitted inhibition curve with a large enough effect in the signal ratio, with a control signal flat, not every such curve was filed as active; inconclusive = small, poorly fitted or top-dose-only effect, or effect the other way, or a change in a side signal; the % refers to the signal ratio
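Read-out is the ratio of GFP to DsRed2 object intensity, acquired by 488 nm laser-scanning cytometry on HeLa lamin A-EGFP minigene reporter cells. Compound incubation 48 hrs at 37 °C in Opti-MEM with 2% FBS; DMSO 0.5% final.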
PNC inhibitor = inhibitors of perinucleolar compartment assembly | 3.1% of 140,000 active | PC3M PTB-GFP, PNC prevalence imaging, 16 h; stronger effect = lower value | activity change (PNC), negative = inhibition, % at 10 µM;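 active = readout at or below -70, meaning at least 70% loss of cells showing the perinucleolar compartment, a nuclear body marking cancer cells; inconclusive = readout between -30 and a set limit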
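Read-out is percentage of cells bearing a perinucleolar compartment, from automated 20x imaging of fixed, Hoechst-stained PC3M PTB-GFP cells. Cells were seeded 4 h, then exposed 16 h to compound (23 nl of library stock) in duplicate plates.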
HPGD inh = HPGD (human) dehydrogenase inhibition | P15428 | purified HPGD, NADH fluorescence kinetic, PGE2 substrate | Potency, µM, hits mostly inhibitors | 4.3% of 150,000 active | AID 894
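NADH formation kinetics: reaction with 30 uM PGE2 and 1 mM NAD+ (final), 20 nM enzyme, Tris-HCl pH 8 with Tween 20, after 15 min compound preincubation at room temperature. Fluorescence change, last versus first of five reads.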
ALOX12 inhib = inhibitors of human 12-lipoxygenase (ALOX12); P18054; purified 12-hLO, xylenol orange hydroperoxide absorbance; Potency, µM (titrated, usually from 57.1 µM), most hits filed as inhibitors; 0.12% of 150,000 active; AID 1452; active = well fitted inhibition curve with a large enough effect; inconclusive = small, poorly fitted or top-dose-only effect; note: nearly all actives have a fitted effect of over 55% in size
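150 nM 12hLO, 25 mM Hepes pH 7.0 + 0.01% Triton X-100; cpd preinc 15 min RT; 40 uM arachidonic acid, 30 min RT; Fe-XO 30 min; A573/A405 ratio as read-out.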
Each line names hits and unclear results; the compound was inactive in the other large screens; ! = repeats disagree. Unless noted, calls come from the whole dose curve; as a rule, active = well fitted inhibition curve with a large enough effect (not every such curve was filed as active); inconclusive = small, poorly fitted or top-dose-only effect, or another doubt; inactive = no such curve, though single readings can be large or run the other way.

O=C(c1csnn1)N1CCC2(CCCN(c3ccncc3)C2)CC1	none (no result: Lamin A splicing, PNC inhibitor)
COc1cccc(CN2CCc3nc(N4CCN(c5ncccn5)CC4)ncc3C2)c1	none (no result: ALDH1A1 inh, PNC inhibitor, HPGD inh, ALOX12 inhib)
CC(C(=O)Nc1ccccc1-c1ccccc1)N1CCN(C(=O)c2ccccc2)CC1 (stereo unspecified)	ALDH1A1 inh 13µM (no result: PNC inhibitor, HPGD inh, ALOX12 inhib)
CC1=NOC(=O)/C1=C\c1ccc(-c2ccccc2Br)o1	ALDH1A1 inh 18µM (no result: Lamin A splicing, PNC inhibitor, HPGD inh, ALOX12 inhib)
CC(C)OC(=O)c1ccc(NC(=O)c2cncc(Br)c2)cc1	ALDH1A1 inh 18µM (no result: PNC inhibitor, HPGD inh, ALOX12 inhib)
CCCCc1ccc(/C=C2\C(=O)c3ccccc3C(O)=C2C(=O)OCC)cc1	ALDH1A1 inh inconclusive, Lamin A splicing inconclusive, HPGD inh 8.9µM
Cn1c(=O)c(CCc2ccccc2)nc2cnc(OCc3ccccc3)nc21	ALDH1A1 inh 11µM, Lamin A splicing inconclusive (no result: PNC inhibitor, HPGD inh, ALOX12 inhib)
Cc1oc2c(c1C(=O)Nc1cccc(Br)c1)C1=NCCN1C=N2	none (no result: ALDH1A1 inh, PNC inhibitor, HPGD inh, ALOX12 inhib)
CCc1ccc2[nH]c(=O)c(CN(Cc3nnnn3C3CCCC3)C3CCCCC3)cc2c1	ALDH1A1 inh 14µM
Cc1ccc2c(nc3s/c(=C/c4cccs4)c(=O)n32)c1C	ALDH1A1 inh 14.1µM, Lamin A splicing inconclusive, HPGD inh 28.2µM
O=C(N/C(=C/c1cn(-c2ccccc2)nc1-c1ccccc1)C(=O)N1CCOCC1)c1ccc(Cl)cc1Cl	ALDH1A1 inh 16µM
Cc1cc(C)c(/C=C/c2onc(C)c2S(=O)(=O)N2CCC(C(=O)N(C)Cc3ccccc3)CC2)c(C)c1	none (no result: ALDH1A1 inh, PNC inhibitor, HPGD inh, ALOX12 inhib)
Cc1cccnc1N(C(=O)Nc1ccccc1)C1=NCC(C)(C)S1	PNC inhibitor -89
Cc1ccc(-n2ncc3c(NC4CCCCC4)ncnc32)cc1	none (no result: ALDH1A1 inh, PNC inhibitor, HPGD inh, ALOX12 inhib)
CCOc1ccc(OCC)c(NC(=O)C2CCN(S(=O)(=O)c3cn(C)cn3)CC2)c1	none (no result: ALDH1A1 inh, PNC inhibitor, HPGD inh, ALOX12 inhib)
O=C(Cc1cccs1)Nc1nnc(SCC(=O)N2CCCCC2)s1	PNC inhibitor inconclusive
COCCCNC(=O)/C(C#N)=C/c1cccc(NC(=O)c2ccccc2Cl)c1	ALDH1A1 inh 14.1µM
CCn1c(CN2CCOCC2)nc2cc(NC(=O)c3ccccc3[N+](=O)[O-])ccc21	none (no result: ALDH1A1 inh, PNC inhibitor, HPGD inh, ALOX12 inhib)
COC(=O)c1ccccc1NC(=O)CSc1nnc(Cc2ccc(Cl)cc2)o1	ALDH1A1 inh 20µM, PNC inhibitor inconclusive, HPGD inh 28µM
O=C(c1cc(-c2ccc(Br)cc2)n[nH]1)N1CCN(S(=O)(=O)c2ccc(Br)s2)CC1	none (no result: ALDH1A1 inh, PNC inhibitor, HPGD inh, ALOX12 inhib)
COc1ccc(NN=Nc2nc3c([nH]2)c(=O)n(C)c(=O)n3C)cc1	ALDH1A1 inh 8.9µM (no result: Lamin A splicing, PNC inhibitor, HPGD inh, ALOX12 inhib)
N#Cc1cccc(-c2ccc3ncnc(NCCN4CCOCC4)c3c2)c1	Lamin A splicing inconclusive (no result: PNC inhibitor, HPGD inh, ALOX12 inhib)
Cc1ccc(-c2[nH]nc3c2C(c2ccoc2)C(C#N)=C(N)O3)cc1C (stereo unspecified)	PNC inhibitor inconclusive
O=C(CCNS(=O)(=O)c1cccc2nsnc12)NC1CCN(Cc2ccccc2)CC1	PNC inhibitor -112
CCOC(=O)C1CCN(C(=O)COc2ccc(Cl)cc2Cl)CC1	none
Cc1ccc(NC(=O)c2cc(C)nc3c2c(C)nn3-c2cccc(Cl)c2C)c(C)c1	none (no result: ALDH1A1 inh, PNC inhibitor, HPGD inh, ALOX12 inhib)
CCN1/C(=C/c2ccc3cc(C)ccc3[n+]2CC)Sc2cc(C)c(C)cc21	Lamin A splicing inconclusive (no result: PNC inhibitor, HPGD inh, ALOX12 inhib)
CC1(C)CC=C(O[Si](C)(c2ccccc2)c2ccccc2)CC1	none (no result: Lamin A splicing, PNC inhibitor, ALOX12 inhib)
C[C@@H](C(=O)NCC1CC1)[C@H]1C[C@]1(C)[C@H](NC(=O)OCc1ccccc1)c1ccccc1	ALDH1A1 inh 18µM
COC(=O)N1C2=C(c3ccccc3[C@@H]1CC(=O)Nc1ccc3cc4ccccc4cc3c1)[C@@H]1C(=O)N(c3ccccc3)C(=O)[C@@H]1[C@H](C)C2	none (no result: PNC inhibitor)
COc1ccc(-c2[nH]nc3c2C(c2ccoc2)C(C#N)=C(N)O3)cc1 (stereo unspecified)	PNC inhibitor inconclusive, HPGD inh 13µM
Cc1noc(C)c1C(=O)N1CCC2(CCCN(C(=O)Nc3cccc(F)c3)C2)CC1	none (no result: Lamin A splicing, PNC inhibitor)
Cc1ccnc(SCC(=O)c2cc3ccccc3o2)n1	none (no result: PNC inhibitor, HPGD inh, ALOX12 inhib)
C=CCSc1nnc(NC(=O)c2cccc(S(=O)(=O)N3CCOCC3)c2)s1	ALDH1A1 inh inconclusive, HPGD inh 3.55µM
CCc1nnc(NS(=O)(=O)c2ccc(NC(=S)NC(=O)/C=C/c3ccc(C(C)C)cc3)cc2)s1	Lamin A splicing inconclusive, HPGD inh 25µM, ALOX12 inhib 16µM
COc1cccc(CNCc2cccn2-c2nnc(N3CCN(c4ccccc4)CC3)s2)c1	none (no result: ALDH1A1 inh, PNC inhibitor, HPGD inh, ALOX12 inhib)
Cc1cc(C)c2cc(CN(Cc3ccco3)C(=S)NCC3CCCO3)c(=O)[nH]c2c1 (stereo unspecified)	ALDH1A1 inh 25µM (no result: Lamin A splicing, PNC inhibitor, HPGD inh, ALOX12 inhib)
COc1ccc(NC(=S)Nc2ccccn2)c(OC)c1	ALDH1A1 inh inconclusive, Lamin A splicing inconclusive
CCSc1nnc(NC(=O)C(C(F)(F)F)C(F)(F)F)s1	ALDH1A1 inh 17.8µM, Lamin A splicing inconclusive, HPGD inh 3.55µM
O=C(Cc1ccccc1)Nc1nc2ccccc2[nH]1	ALDH1A1 inh 17.8µM
O=C1c2ccccc2C(O)(O)[C@@]1(O)[C@]1(O)C(=O)c2ccccc2C1(O)O	ALDH1A1 inh 0.25µM (no result: Lamin A splicing, PNC inhibitor)
CCOC(=O)/C(C#N)=C1/C=Cc2ccccc2N1CC	PNC inhibitor -99.5
CC1CN(Cc2ccccc2)c2nc3c(c(=O)n(C)c(=O)n3C)n2C1 (stereo unspecified)	none
CCCN1CCN(C(=S)NCc2ccc(Cl)cc2)CC1	none (no result: PNC inhibitor, HPGD inh, ALOX12 inhib)
CC1(C)OC(=O)C(=Cc2ccc(-c3ccc(Cl)c(C(=O)O)c3)o2)C(=O)O1	ALDH1A1 inh inconclusive (no result: PNC inhibitor, HPGD inh, ALOX12 inhib)
COc1cc(/C=C/C(=O)c2ccc(NS(=O)(=O)c3ccc(C)cc3)cc2)cc(OC)c1O	ALDH1A1 inh 22µM, Lamin A splicing inconclusive

Source: PubChem (National Center for Advancing Translational Sciences (NCATS))
